PubChem BioAssay (NCATS)
Unmarked numbers belong to inactive results. Calls come from the whole dose curve; as a rule, active = well fitted cell-killing curve with a large enough effect; inconclusive = small, poorly fitted or top-dose-only effect; inactive = flat fitted curve, though single readings scatter.

experiment: Cell Viability - LYMP1-002 - Assay at 24 hr (AID 993); conditions: LYMP1-002 lymphoblastoid cells viability; series mostly up to 92.2 µM; activity change, negative = cytotoxicity: at the top concentration
Excerpt: NIH Chemical Genomics Center [NCGC]
NIH Molecular Libraries Screening Centers Network [MLSCN]
National Institutes of Environmental Health Sciences [NIEHS]
National Toxicology Program [NTP]
We have developed a 1536-well cell-based assay for quantitative high throughput screening (qHTS) against a number of cell lines to determine in vitro cytotoxicity of small molecules. This particular assay uses a human lymphoblastoid cell line (LYMP1-002) purchased from Coriell Institute for Medical Research.
NCGC Assay Protocol Summary:
The CellTiter-Glo luminescent cell viability assay (Promega) is a homogeneous method to measure the number of viable cells in culture. The end point readout of this assay is based on quantitation of intracellular ATP, an indicator of metabolic activity, using the luciferase reaction. Luciferase catalyzes the oxidation of beetle Luciferin to oxyluciferin and light in the presence of ATP. The luminescent signal is proportional to amount of ATP present.
Using the CellTiter-Glo luminescent cell viability assay, the amount of cellular ATP was measured in the lymphoblastoid cell line with complete culture medium following compound treatment for 24 hours. The assay was performed in opaque white Kalypsys 1536-well plates. In the screen, tetraoctylammonium bromide was used as positive control. Library compounds were measured for their ability to cause acute toxicity in the cell line, as reflected by a decrease in intracellular ATP levels, in a concentration-dependent manner. […] AC50 values were determined from concentration-response data modeled with the standard Hill equation.
qHTS protocol for CellTiter Glo lymphoblastoid cellular assay
[Step] [Parameter] [Value] [Description]
1. Reagent; 5 uL; 2500 lymphoblastoid cells/well
2. Time; 5 hr; 37 C incubation
4. Controls; 23 nL; Tetraoctylammonium bromide 6.4pM to 92 uM
5. Time; 24 hr; 37 C incubation
6. Reagent; 5 uL; CellTiter Glo reagent
7. Time; 30 min; Room Temperature
8. Detection; Luminescence; Viewlux plate reader
Keywords: cell viability, cytotoxicity, lymphoblastoid cell line, luminescence, NTPHTS, NTPHTS_NCGC, NIEHS, DSSTox, MLSMR, MLSCN, NIH Roadmap, qHTS, NCGC
% is set by controls: 0 for no effect and ±100 for the full control effect.

| Structure (SMILES) | activity change, negative = cytotoxicity [%] |
| --- | --- |
| O=C(c1ccccc1)C(O)c1ccccc1 (configuration not stated) | -2.53 |
| CCCCOC(=O)c1ccc(N)cc1 | -4.45 |
| Cc1c(N(C)C)c(=O)n(-c2ccccc2)n1C | -0.708 |
| O=C1c2cccc(O)c2C(=O)c2c(O)cccc21 | -8.65 |
| CC(=O)NS(=O)(=O)c1ccc(N)cc1 | 1.64 |
| O=C1C(c2[nH]c3ccccc3c2O)=Nc2ccccc21 | 4.07 |
| CC(=O)Nc1ccccc1 | -1.65 |
| CC(=O)Nc1cccc(O)c1 | 1.75 |
| CCN(CC)C(=O)c1cccc(C)c1 | 0.603 |
| C=CCNC(N)=S | 1.13 |
| O=C(O)CCCCC1CCSS1 (configuration not stated) | -11.1 |
| Nc1ccc(S(=O)(=O)c2ccc(N)cc2)cc1 | -4.35 |
| CC(=O)Nc1ccc(C(=O)O)cc1 | -0.566 |
| CCCCCC(N)=O | 1.97 |
| CCCC(O)C(CC)CO (configuration not stated) | 3.31 |
| COc1ccc(O)cc1 | 6.04 |
| CC1CC(OC(=O)c2ccccc2O)CC(C)(C)C1 (configuration not stated) | -0.812 |
| CCCCCCCC(=O)OCC(COC(=O)CCCCCCC)OC(=O)CCCCCCC | 1.22 |
| CC(=O)OCC(COC(C)=O)OC(C)=O | -3.11 |
| Cc1cc(=O)[nH]c(=S)[nH]1 | 1.59 |
| Cc1cc(C)nc(NS(=O)(=O)c2ccc(N)cc2)n1 | 8.03 |
| FC(F)(F)C(Cl)Br (configuration not stated) | -1.15 |
